According to PubChem BioAssay:

biological target: Concanavalin-A (Canavalia ensiformis) (UniProt P02866); assay: ConA small-molecule binders, primary screen, artefact control for SMM control protein annotation, biochemical, small-molecule microarray, Alexa647 label, 635 nm (AID 1127); conditions: ConA-A647 binding fluorescence, higher = more signal;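 further: z combines 667 nm emission intensity with signal-to-noise across three replicate slides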
Sequence (P02866 whole entry, looked up): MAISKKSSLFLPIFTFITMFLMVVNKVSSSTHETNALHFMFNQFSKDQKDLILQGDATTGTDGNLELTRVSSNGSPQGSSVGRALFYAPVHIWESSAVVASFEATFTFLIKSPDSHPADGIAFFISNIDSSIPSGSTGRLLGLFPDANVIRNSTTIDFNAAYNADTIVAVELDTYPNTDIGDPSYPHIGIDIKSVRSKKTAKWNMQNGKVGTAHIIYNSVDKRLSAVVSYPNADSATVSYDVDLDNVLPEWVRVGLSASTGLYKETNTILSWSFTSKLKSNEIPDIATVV

Compound | composite z-score
COCCCNC(=O)[C@@]1(Sc2ccc(C)cc2)CC(=O)N(C2CCCCC2)[C@@H]1c1ccc(CO)cc1I | 1.07
[N-]=[N+]=NCc1ccccc1C[C@]1(C(=O)O)COC(c2ccc(OCCCO)cc2)=N1 | -0.927
COC(=O)[C@@]1(Cc2ccc(OC)cc2)[C@H]2c3cc(C(=O)N(C)C)n(Cc4ccsc4Br)c3C[C@H]2CN1C(=O)c1ccccc1 | 0.852
CCCCC(=C=CC[C@@H](O)c1ccc(OCCO)cc1)C[C@@H](O)c1ccccn1 | 0.223
O=C1NC(=O)C2C1C=CC(C(O)c1cccc(O)c1)N2Nc1ccc(Cl)cc1Cl (stereo not given) | -0.0019
[N-]=[N+]=NCc1ccccc1C[C@]1(C(=O)NCc2ccccc2)N=C(c2ccc(OCCCO)cc2)O[C@H]1c1ccccc1CN=[N+]=[N-] | 0.958
O=C1O[C@H](c2ccccc2)[C@H](c2ccccc2)N2[C@H]1[C@@H](C(=O)N1CCN(c3ncccn3)CC1)[C@]1(C(=O)Nc3ccccc31)[C@H]2c1ccc(O)cc1 | 1.16
COC(=O)[C@@]1(Cc2ccc(F)cc2)[C@H]2c3cc(C(=O)N4CCCC4)n(CCO)c3C[C@H]2CN1C(=O)c1ccccc1 | -0.242
O=C1NC(=O)C2C1C=CC(C(O)c1ccc(F)cc1)N2Nc1ccccn1 (stereo not given) | 0.356
CC[C@H](C)C(=O)O[C@H]1CC[C@]2(C)C3=C(CCC2C1(C)C)[C@]1(C)CC[C@H]([C@H](C)CCCC(C)C)[C@@]1(C)CC3 (stereo not given in full) | 0.515
CCCC[C@H]1OB(O)C[C@H]2C1=C(COC)C[C@H]1C(=O)C=CC(=O)[C@H]12 | 0.486
CCCCCCCCCCC(O)C1C=CC2C(=O)N(C)C(=O)C2N1N1CCCCC1 (stereo not given) | -1.13
C=CC[C@]1(C(=O)NCCCOC)N=C(c2ccc(OCCCO)cc2)O[C@H]1c1ccccc1 | 0.335
CC1CC/C=C\[C@H]2OC34C=CCN(c5ccc(Cl)cc5)C(=O)[C@H]3N(CCCO)C(=O)[C@]4(C)C2C(=O)O1 (stereo not given in full) | -0.749
C=C(CC1([C@@H](NP(=O)(c2ccccc2)c2ccccc2)[C@H]2C[C@@H]2CCN(C(=O)OCC)S(=O)(=O)c2ccc(C)cc2)CC1)c1ccccc1 | 0.74
COCC1=C([C@H](O)CCc2ccccc2)[C@H](CO)n2c(=O)n(-c3ccccc3)c(=O)n2C1 | 0.134
COC(=O)c1ccc([C@H](NC(=O)c2ccccc2)[C@]2(C)C[C@H]2C2CCCCC2)cc1 | 0.551
COCCOC(=O)N1C(=O)[C@@]2(c3cc(C#CC4=CCCCC4)ccc31)[C@H](c1ccccc1OCCO)N1[C@H](c3ccccc3)[C@H](c3ccccc3)OC(=O)[C@H]1[C@@H]2C(N)=O | 1.13

Compound | composite z-score
C=CCC(OC(C)=O)[C@@H]1[C@@H](N(Cc2cc3ccccc3o2)C(=O)Cc2ccc(OC)cc2)c2cc(OCCCO)ccc2N1C(=O)Cc1ccc2ccccc2c1 (stereo not given in full) | 0.3
COc1ccc([Si](C)(C)[C@H]2[C@H](CCO)O[C@@]3(C(=O)N(Cc4ccccc4)c4ccc(N(C=O)c5ccccc5)cc43)[C@@H]2C)cc1 | 1.02
CC(C)CNC(=O)[C@@H]1c2ccccc2C(=O)N(Cc2ccccc2Cl)[C@H]1c1ccc(CO)cc1 | -1.68
CCCCNC(=O)c1ccc(C#C[Si](C)(C)C)c(OC(C)=O)c1 | 0.0668
COc1cc2c(cc1O)C(c1ccc(CN3CCCC3)cc1)N(Cc1cccc(OC(F)(F)F)c1)CC2 (stereo not given) | -0.328
C=CCOC(=O)[C@H]1[C@@H]2C(=O)O[C@@H](c3ccccc3)[C@@H](c3ccccc3)N2[C@@H](c2ccc(OCCOC(=O)[C@H]3C[C@H]4C(=O)NCC(=O)N4[C@H]3c3ccc(O)cc3)cc2)[C@]12C(=O)Nc1ccc(I)cc12 | 1.13
NC(=O)N1C(=O)C2C(C1=O)C1C=C(CCCO)C2C(c2ccc(CN3CCCC3)cc2)N1Cc1cccc(OC(F)(F)F)c1 (stereo not given) | -0.171
C=C(CCCC)C(=O)CC[C@H](OC(C)=O)c1ccccc1OCCO | -0.0099
C=CCC(OC(C)=O)[C@@H]1[C@@H](N(Cc2cccc3ccccc23)C(=O)c2ccc(-c3ccccc3)cc2)c2cc(OCCCO)ccc2N1C(=O)c1ccc2ccccc2n1 (stereo not given in full) | -0.288
COC(=O)[C@@]1(Cc2ccccc2)[C@@H]2[C@@H](CC(=O)[C@H]2CC(=O)C(=O)N(C)C)CN1C(=O)c1ccccc1 | 0.596
COCCOC(=O)N1C(=O)[C@@]2(c3cc(C#Cc4ccc(OC)cc4)ccc31)[C@H](C(=O)Nc1nc3ccccc3s1)[C@H]1C(=O)O[C@H](c3ccccc3)[C@H](c3ccccc3)N1[C@@H]2c1ccccc1OCCO | 1.11
CCc1cccc(NC(=O)O[C@H]2[C@H](OC(=O)Nc3ccc4c(c3)OCO4)[C@H](OC(=O)Nc3ccc4c(c3)OCO4)[C@@H](OC)O[C@@H]2CO)c1 | 1.14
C=C(COC)/C(=C/C[C@H](OC(=O)c1ccncc1)c1cccc(OCCO)c1)c1cnc2ccccc2c1 | 1.09
COCCn1c(C(=O)N2CCCC2)cc2c1C[C@H]1CN(C(=O)c3ccccc3)[C@@](Cc3ccccc3)(C(=O)OC)[C@@H]21 | 1.11
O=C1C2C=CC(C(O)C(c3ccccc3)c3ccccc3)N(Nc3ccccc3)C2C(=O)N1c1ccccc1 (stereo not given) | 0.942
Cc1ccc(S(=O)(=O)N2[C@@H](c3ccccc3)C(C(=O)O)=CC[C@H]2c2ccc(C#N)cc2)cc1 | 0.805
C=CCC(OC(C)=O)[C@@H]1[C@@H](N(Cc2cc3ccccc3o2)C(=O)c2ccc(-c3ccccc3)cc2)c2cc(OCCCO)ccc2N1C(=O)c1ccc2ccccc2n1 (stereo not given in full) | -1.34
